From PubChem BioAssay AID1159580 (chemical genetic matrix, 2015)
Screen size: about 5,500 compounds; about 2,000 (36%) were called active. Roughly 18% stayed inconclusive and do not appear here. No stated cut-off is given here; in the data, active means normalized growth mostly below about 0.91 (no sharp cut-off); inconclusive means no clear call, values can overlap the other calls; inactive means mostly above about 0.92. The list shows a part of the results.

Experiment: chemical genetic growth profiling, strain panel (AID 1159580);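 further: tested at 20 µM; growth read once vehicle control cultures reached saturation at 30 °C; 1 = growth at the plate median or of vehicle wells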
Details: growth OD

Measured: normalized growth

CCOC(=O)[C@H](CCc1ccccc1)N[C@H]1CCc2ccccc2N(CC(=O)O)C1=O
inactive: S. cerevisiae deletion strains, locus YJR075W, strain HOC1, stronger effect = lower value 0.994 | S. cerevisiae deletion strains, locus YKL009W, strain mrt4, stronger effect = lower value 1 | S. cerevisiae deletion strains, locus YKL068W, stronger effect = lower value 0.973 | S. cerevisiae deletion strains, locus YKL085W, strain MDH1 (second series), stronger effect = lower value 0.967 | S. cerevisiae deletion strains, locus YKL085W, strain MDH1, stronger effect = lower value 0.967 | S. cerevisiae deletion strains, locus YKL160W, strain elf1, stronger effect = lower value 0.993 | S. cerevisiae deletion strains, locus YKL190W, strain CNB1, stronger effect = lower value 0.989 | S. cerevisiae deletion strains, locus YKR001C, strain vps1, stronger effect = lower value 0.983 | S. cerevisiae deletion strains, locus YKR026C, strain gcn3, stronger effect = lower value 0.979 | S. cerevisiae deletion strains, locus YKR091W, strain srl3, stronger effect = lower value 0.989 | S. cerevisiae deletion strains, locus YLL001W, strain dnm1, stronger effect = lower value 0.983 | S. cerevisiae deletion strains, locus YLL026W, stronger effect = lower value 0.989 | S. cerevisiae deletion strains, locus YLL041C, strain sdh2, stronger effect = lower value 0.986 | S. cerevisiae deletion strains, locus YLR027C, strain aat2, stronger effect = lower value 0.982 | S. cerevisiae deletion strains, locus YLR039C, strain RIC1, stronger effect = lower value 1.02 | S. cerevisiae deletion strains, locus YLR058C, strain SHM2, stronger effect = lower value 0.999 | S. cerevisiae deletion strains, locus YLR102C, strain apc9, stronger effect = lower value 0.972 | S. cerevisiae deletion strains, locus YLR113W, strain HOG1, stronger effect = lower value 1.01 | S. cerevisiae deletion strains, locus YLR221C, strain rsa3, stronger effect = lower value 0.983 | S. cerevisiae deletion strains, locus YLR258W, strain gsy2, stronger effect = lower value 0.983 | S. cerevisiae deletion strains, locus YLR262C, strain YPT6 (second series), stronger effect = lower value 0.97 | S. cerevisiae deletion strains, locus YLR262C, strain YPT6, stronger effect = lower value 0.955 | S. cerevisiae deletion strains, locus YLR268W, strain sec22, stronger effect = lower value 0.98 | S. cerevisiae deletion strains, locus YLR320W, strain mms22, stronger effect = lower value 0.966 | S. cerevisiae deletion strains, locus YLR330W, strain CHS5, stronger effect = lower value 0.986 | S. cerevisiae deletion strains, locus YLR342W, strain FKS1 (second series), stronger effect = lower value 1.05 | S. cerevisiae deletion strains, locus YLR342W, strain FKS1, stronger effect = lower value 0.956 | S. cerevisiae deletion strains, locus YLR357W, strain rsc2, stronger effect = lower value 0.912 | S. cerevisiae deletion strains, locus YLR370C, strain arc18, stronger effect = lower value 0.988 | S. cerevisiae deletion strains, locus YLR371W, strain rom2, stronger effect = lower value 0.969 | S. cerevisiae deletion strains, locus YLR384C, strain iki3, stronger effect = lower value 0.986 | S. cerevisiae deletion strains, locus YLR418C, strain cdc73, stronger effect = lower value 0.953 | S. cerevisiae deletion strains, locus YML016C, strain PPZ1, stronger effect = lower value 0.98 | S. cerevisiae deletion strains, locus YML032C, strain rad52, stronger effect = lower value 0.984 | S. cerevisiae deletion strains, locus YML120C, strain ndi1, stronger effect = lower value 0.975 | S. cerevisiae deletion strains, locus YML124C, strain tub3, stronger effect = lower value 0.971 | S. cerevisiae deletion strains, locus YMR058W, strain fet3, stronger effect = lower value 0.988 | S. cerevisiae deletion strains, locus YMR078C, strain ctf18, stronger effect = lower value 0.978 | S. cerevisiae deletion strains, locus YMR125W, strain sto1, stronger effect = lower value 0.996 | S. cerevisiae deletion strains, locus YMR129W, stronger effect = lower value 0.991 | S. cerevisiae deletion strains, locus YMR205C, strain PFK2, stronger effect = lower value 0.974 | S. cerevisiae deletion strains, locus YMR223W, strain ubp8, stronger effect = lower value 0.993 | S. cerevisiae deletion strains, locus YMR231W, strain pep5, stronger effect = lower value 0.986 | S. cerevisiae deletion strains, locus YMR263W, strain SAP30, stronger effect = lower value 0.993 | S. cerevisiae deletion strains, locus YMR307W, strain GAS1, stronger effect = lower value 0.939 | S. cerevisiae deletion strains, locus YNL067W, strain RPL9B, stronger effect = lower value 0.996 | S. cerevisiae deletion strains, locus YNL071W, strain lat1, stronger effect = lower value 0.989 | S. cerevisiae deletion strains, locus YNL128W, strain TEP1, stronger effect = lower value 0.984 | S. cerevisiae deletion strains, locus YNL153C, strain GIM3, stronger effect = lower value 0.988 | S. cerevisiae deletion strains, locus YNL183C, strain NPR1, stronger effect = lower value 0.959 | S. cerevisiae deletion strains, locus YNL209W, strain ssb2, stronger effect = lower value 0.98 | S. cerevisiae deletion strains, locus YNL233W, strain BNI4, stronger effect = lower value 0.99 | S. cerevisiae deletion strains, locus YNL248C, strain rpa49, stronger effect = lower value 0.98 | S. cerevisiae deletion strains, locus YNL250W, strain rad50, stronger effect = lower value 0.963 | S. cerevisiae deletion strains, locus YNL271C, strain bni1, stronger effect = lower value 0.959 | S. cerevisiae deletion strains, locus YNL298W, strain CLA4, stronger effect = lower value 0.968 | S. cerevisiae deletion strains, locus YNL307C, strain MCK1, stronger effect = lower value 0.986 | S. cerevisiae deletion strains, locus YNL322C, strain KRE1 (second series), stronger effect = lower value 0.967 | S. cerevisiae deletion strains, locus YNL322C, strain KRE1, stronger effect = lower value 0.98 | S. cerevisiae deletion strains, locus YNR049C, strain mso1, stronger effect = lower value 0.994 | S. cerevisiae deletion strains, locus YNR052C, strain pop2, stronger effect = lower value 0.977 | S. cerevisiae deletion strains, locus YOL006C, strain TOP1, stronger effect = lower value 1.08 | S. cerevisiae deletion strains, locus YOL012C, strain htz1 1.02 | S. cerevisiae deletion strains, locus YOL147C, strain pex11, stronger effect = lower value 0.975 | S. cerevisiae deletion strains, locus YOR001W, strain rrp6, stronger effect = lower value 0.989 | S. cerevisiae deletion strains, locus YOR061W, strain CKA2, stronger effect = lower value 0.983 | S. cerevisiae deletion strains, locus YOR069W, strain VPS5, stronger effect = lower value 0.99 | S. cerevisiae deletion strains, locus YOR070C, strain gyp1, stronger effect = lower value 0.982 | S. cerevisiae deletion strains, locus YOR080W, strain dia2, stronger effect = lower value 0.973 | S. cerevisiae deletion strains, locus YOR083W, strain WHI5, stronger effect = lower value 0.982 | S. cerevisiae deletion strains, locus YOR106W, strain vam3, stronger effect = lower value 0.984 | S. cerevisiae deletion strains, locus YOR136W, strain idh2, stronger effect = lower value 0.974 | S. cerevisiae deletion strains, locus YOR144C, strain elg1, stronger effect = lower value 0.965 | S. cerevisiae deletion strains, locus YOR184W, strain ser1, stronger effect = lower value 0.981 | S. cerevisiae deletion strains, locus YOR231W, strain MKK1, stronger effect = lower value 0.976 | S. cerevisiae deletion strains, locus YOR265W, strain rbl2, stronger effect = lower value 0.987 | S. cerevisiae deletion strains, locus YOR270C, strain vph1, stronger effect = lower value 1.04 | S. cerevisiae deletion strains, locus YOR290C, strain snf2, stronger effect = lower value 0.993 | S. cerevisiae deletion strains, locus YOR316C, strain cot1, stronger effect = lower value 0.959 | S. cerevisiae deletion strains, locus YPL051W, strain arl3, stronger effect = lower value 0.978 | S. cerevisiae deletion strains, locus YPL055C, strain LGE1, stronger effect = lower value 1.02 | S. cerevisiae deletion strains, locus YPL078C, strain atp4, stronger effect = lower value 0.984 | S. cerevisiae deletion strains, locus YPL106C, strain sse1, stronger effect = lower value 0.963 | S. cerevisiae deletion strains, locus YPL240C, strain hsp82, stronger effect = lower value 0.979 | S. cerevisiae deletion strains, locus YPL241C, strain CIN2, stronger effect = lower value 0.983 | S. cerevisiae deletion strains, locus YPL256C, strain CLN2, stronger effect = lower value 0.965 | S. cerevisiae deletion strains, locus YPR119W, strain clb2, stronger effect = lower value 0.971 | S. cerevisiae deletion strains, locus YPR141C, strain kar3, stronger effect = lower value 0.948 | S. cerevisiae deletion strains, locus YPR163C, strain tif3, stronger effect = lower value 0.968 | S. cerevisiae deletion strains, locus YPR167C, strain met16, stronger effect = lower value 0.978 | S. cerevisiae deletion strains, strain wtn01, stronger effect = lower value 0.973 | S. cerevisiae strains, strain wild type, stronger effect = lower value 0.98
